# Compound activity from PubChem.
# DT40 TDP1 no CPT: qHTS for Inhibitors of human tyrosyl-DNA phosphodiesterase 1 (TDP1): qHTS in cells in absence of CPT. DT40 Tdp1-/- hTDP1 cells, no CPT, ATP luminescence, 48 h. Potency, µM (titrated, usually from 46.2 µM), most hits filed as inhibitors. actives 15% (n = 420,000). AID 686978, 2013; note: nearly all actives have a fitted effect of over 55% in size
#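 Readout: luminescence from CellTiter-Glo after 30 min in the dark at RT. Cells: DT40 Tdp1-/- with stable hTDP1, 400/well. Exposure: compounds alone, ≥48 hr, 37 °C.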
# ClpP mod: qHTS Assay for Activators of ClpP. ATP-dependent Clp protease proteolytic subunit (Bacillus subtilis (strain 168)), P80244. purified B. subtilis ClpP, FRET peptide cleavage, 20 min. Potency, µM (top dose mostly 57.5 µM). actives 1.9% (n = 340,000). AID 651965, 2013; active = well fitted falling curve with a large enough effect; inconclusive = small, poorly fitted or top-dose-only effect; inactive = no such curve, though single readings can be large or run the other way; note: the source files actives as falling curves though it sought activators and does not explain the sign; nearly all actives have a fitted effect of over 65% in size
#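 Buffer: 100 mM Tris/HCl pH8, 100 mM KCl, 0.05% low protease BSA, 2.5% glycerol, 0.01% Tween-20. ClpP 10 microg/mL final; 20 min RT; delta FRET normalized to ADEP and DMSO controls.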
# TDP1 cell CPT: qHTS for Inhibitors of human tyrosyl-DNA phosphodiesterase 1 (TDP1): qHTS in cells in presence of CPT; chicken DT40 Tdp1-/-;hTDP1 cells + 20 nM CPT, ATP luminescence, 48 h; Potency, µM (series often up to 46.2 µM), usual class: inhibitors; actives 12% (n = 420,000); AID 686979, 2013; note: nearly all actives have a fitted effect of over 55% in size
#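 Cell growth measured by CellTiter-Glo luminescence after a minimum 48 h, 37 C compound exposure with 20 nM CPT in Tdp1-knockout DT40 cells stably expressing hTDP1, seeded 400/well; qHTS titration format.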
# TDP1 block: qHTS Assay for Inhibitors of Tyrosyl-DNA Phosphodiesterase (TDP1). recombinant TDP1, AlphaScreen DNA substrate cleavage. Potency, µM (top dose mostly 130 µM), actives largely listed as inhibitors. actives 0.28% (n = 350,000). AID 485290, 2010; note: nearly all actives have a fitted effect of over 40% in size
# Target sequence (Q9NUW8 whole entry, looked up): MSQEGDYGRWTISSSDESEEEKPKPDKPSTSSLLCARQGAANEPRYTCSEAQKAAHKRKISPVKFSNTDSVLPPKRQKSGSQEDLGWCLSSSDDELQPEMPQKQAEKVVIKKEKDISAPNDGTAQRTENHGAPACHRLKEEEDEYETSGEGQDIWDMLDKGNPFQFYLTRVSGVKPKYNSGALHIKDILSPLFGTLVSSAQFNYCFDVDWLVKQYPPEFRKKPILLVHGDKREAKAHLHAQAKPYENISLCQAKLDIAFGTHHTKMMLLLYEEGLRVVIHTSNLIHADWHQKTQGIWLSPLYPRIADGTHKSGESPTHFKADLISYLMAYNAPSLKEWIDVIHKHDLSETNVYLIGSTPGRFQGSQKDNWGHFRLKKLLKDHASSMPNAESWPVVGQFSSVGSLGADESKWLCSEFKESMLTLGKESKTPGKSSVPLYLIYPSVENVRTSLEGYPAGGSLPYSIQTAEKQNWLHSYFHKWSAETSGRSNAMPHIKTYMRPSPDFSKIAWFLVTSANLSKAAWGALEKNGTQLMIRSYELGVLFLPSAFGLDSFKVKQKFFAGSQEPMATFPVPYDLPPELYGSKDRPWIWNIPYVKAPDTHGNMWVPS
#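 Tdp1 1 nM final; 15 min RT w/ cpd; substrate 15 nM, 5 min; beads 10 ug/ml, 10 min; AlphaScreen read. Neg ctrl: no enzyme.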
# Hits are given with their value; – = inactive; ? = inconclusive; · = no result given; [ ] = remark or other dose. In the library only some 17% were active in any assay of this set; here they are far more common. Unless noted, calls come from the whole dose curve; as a rule, active = well fitted curve in the direction sought with a large enough effect; inconclusive = small, poorly fitted or top-dose-only effect, or another doubt; inactive = no such curve, though single readings can be large; an effect the other way counts as inactive or inconclusive.
SMILES,DT40 TDP1 no CPT,ClpP mod,TDP1 cell CPT,TDP1 block
C#CCN(C(=O)c1ccc(OC2CCN(C(=O)CCOC)CC2)cc1)C1CCCCC1,?,–,23µM,·
Cc1ccc(S(=O)(=O)Nc2cc(C)c(O)c(Sc3n[nH]c(C)n3)c2)cc1,?,·,18µM,–
O=C(NCC1CCCO1)c1cc2n(n1)C(C(F)(F)F)CC(c1ccc(F)cc1)N2 (stereo not given),?,–,–,–
O=c1c(-c2ccc(Cl)cc2)nc2cnc(Nc3ccccc3)nc2n1C[C@H]1CCCO1,–,·,–,·
C=CCN1CC(=O)N2C(c3ccccc3)c3[nH]c4ccccc4c3C[C@H]2C1=O (stereo not given in full),18µM,–,?,·
COCCNC(=O)C(c1ccc(C)o1)N(C(=O)Cn1nnc2ccccc21)c1ccccc1 (stereo not given),–,–,–,–
O=C1CCc2cc(S(=O)(=O)NC(C(=O)Nc3ccc(F)cc3)c3ccccc3)ccc2N1 (stereo not given),–,–,?,–
COC(=O)CSc1nc2sc3c(c2c(=O)n1-c1ccc(C)cc1)CC(C(C)C)OC3 (stereo not given),·,–,·,·
CC(=O)OC(C)C1C2=C(C(=O)CC1(C)O)C(=O)c1c(ccc(-c3ccc4c(c3O)C(=O)C3=C(C4=O)C(C(C)OC(C)=O)C(C)(O)CC3=O)c1O)C2=O (stereo not given),1.5µM,–,1.2µM,·
Cc1ccccc1S(=O)(=O)NNC(=O)C(=O)NNc1ccccn1,23µM,–,?,–
Cc1ccc(S(=O)(=O)CCc2nnc(NC(=O)CCl)s2)cc1C,13µM,·,15µM,–
CCn1cc(C(=O)NCCc2ccc(C)cc2)c(=O)c2cc(S(=O)(=O)N3CCCCC3)ccc21,–,–,–,–
CC(C)(C)Sc1ccc([N+](=O)[O-])cc1C(=O)Nc1ccncc1,–,·,–,·
CC1=C(C(=O)OC2CCCC2)C(c2ccccc2Cl)CC(=O)N1 (stereo not given),13µM,–,16µM,–[12.3 µM]
CC(C)Cn1c(N)c(C(=O)COC(=O)CCc2nc3ccccc3c(=O)[nH]2)c(=O)n(C)c1=O,–,–,?,–
O=C(c1cc(-c2ccco2)on1)N1CCN(C(c2ccccc2)c2ccccc2)CC1,16µM,–,16µM,–
N#Cc1ccc(S(=O)(=O)NCC(=O)OCC(=O)N2CCCC2=O)cc1,–,14µM,–,·
COc1ccc(N(Cc2cccs2)C(=O)COc2cc(C)c(Cl)c(C)c2)cc1,?,–,?,–
CCC1CN(C(=O)N2CCC(C(=O)NCCC3=CCCCC3)CC2)c2ccccc2O1 (stereo not given),12µM,–,16µM,–
S=C1N(c2ccccc2)CN(CCN2CCOCC2)CN1c1ccccc1,–,–,–,·
Cc1c(Cl)cccc1NS(=O)(=O)c1cc2c(cc1Cl)CCC(=O)N2,·,·,·,–
O=C(N/N=C/c1sc(=O)n(Cc2ccc(Br)cc2)c1Cl)c1ccco1,?,·,?,39.8µM
Cc1ccc2cc(CN(Cc3nnnn3Cc3ccco3)CC3CCCO3)c(=O)[nH]c2c1C (stereo not given),?,–,?,–
CCN(Cc1ccccc1)S(=O)(=O)c1ccc(C(=O)Nc2nnc(C)o2)cc1,?,–,23µM,–
O=C(C1CCCN(Cc2cccc(Cl)c2)C1)N1CCCCC1 (stereo not given),26µM,–,?,·
COc1cccc(NC(=O)c2ccc(N3C(=O)C4CCC(C)CC4C3=O)cc2)c1 (stereo not given),?,–,–,·
Cn1nnnc1SCC(=O)Nc1cc(S(=O)(=O)N2CCCCC2)ccc1Cl,23µM,·,18µM,–
CCc1ccccc1NC(=O)c1cc(S(=O)(=O)N2CCCC2)cn1C,–,–,?,–
